About 1,300 (0.68%) of roughly 190,000 compounds were called active. The sample as a whole holds a higher share of actives than the screen did. A number with no mark means an inactive call. No stated cut-off is given here; in the data, active means inhibition above about 50%; inactive means the rest.

The inhibition is the change of the read-out against control, counted positive when it falls.

The target of the experiment is Mannose-6-phosphate isomerase (Homo sapiens) (UniProt P34949). The experiment is described as follows: human PMI inhibitors, high substrate, primary screen, biochemical, fluorescence intensity, high mannose 6-phosphate (AID 1220). Particulars: recombinant PMI enzyme, coupled fluorescence intensity; at 20 µM; stronger effect = higher value.
Mannose-6-phosphate isomerase (Homo sapiens), sequence (P34949 whole entry, looked up): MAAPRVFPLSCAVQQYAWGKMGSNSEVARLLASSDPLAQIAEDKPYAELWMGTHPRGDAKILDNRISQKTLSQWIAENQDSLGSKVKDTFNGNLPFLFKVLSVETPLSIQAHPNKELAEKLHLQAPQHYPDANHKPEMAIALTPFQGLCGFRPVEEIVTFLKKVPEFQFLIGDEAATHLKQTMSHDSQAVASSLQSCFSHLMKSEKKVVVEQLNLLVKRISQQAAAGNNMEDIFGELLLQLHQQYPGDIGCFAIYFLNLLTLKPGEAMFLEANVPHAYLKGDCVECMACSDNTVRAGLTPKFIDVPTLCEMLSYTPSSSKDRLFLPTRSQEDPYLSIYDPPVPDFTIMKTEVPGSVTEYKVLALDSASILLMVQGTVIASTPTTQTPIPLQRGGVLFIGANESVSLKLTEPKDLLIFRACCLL
In the case of `c1ccc(COc2cccc(CNCc3ccccn3)c2)cc1`, the inhibition was -10.4%.
For `O=C(c1ccccc1)N1CCOC12CCN(c1ncc(C(F)(F)F)cc1Cl)CC2` the value was 2.1%; for `CCN(CC)CCCNC(=O)c1ccc2c(SCC(=O)O)c3c(nc2c1)CCC3`, -9.3%.
Under `COc1ccc(N(CC(=O)NCc2ccco2)S(=O)(=O)c2ccc(C)cc2)cc1` stands 14.7%.
Under `O=S(=O)(c1ccc(Cl)cc1)N1CCN(Cc2ccc(O)c3ncccc23)CC1` stands 45.3%; under `COc1ccccc1CNC(=O)Nc1cccs1`, -15.1%; under `O=c1oc2c(CN3CCOCC3)c(O)ccc2c2ccccc12`, 0.8%.
For `Cc1ccc(Cl)cc1NC(=O)C[n+]1ccc(Cc2ccc([N+](=O)[O-])cc2)cc1`, the inhibition is 55.3% (active).
In the case of `CC1CCC(C(C)C)C(OC(=O)COC(=O)c2ccc(N)cc2)C1` (configuration not stated), the inhibition is 16.2%.
For `Cc1cccc(NCC(=O)N/N=C\c2cccc(Oc3ccccc3)c2)c1` the value was 12.6%.
As to `CCCCNC(=O)CCC(=O)Nc1ccc2nc(N3CCN(C)CC3)cc(C)c2c1`, the inhibition is 12%.
For `COC(=O)c1cccc(NC(=O)c2cccs2)c1C` the value was 10.7%; for `CCOC(=O)C(C(=O)OCC)c1cc(Br)c2noc3c2c1C(=O)c1ccccc1-3`, 52.1% (active).
Under `C/C(=N\NC(=O)CNc1cccc2ccccc12)c1ccc(Br)s1` stands 52% (active); under `CCOC(=O)N1CCN(C(=O)C2CCN(Cc3nc(-c4ccccc4C)oc3C)CC2)CC1`, -4.9%.
Under `CC(C)(C)c1ccc(NC(=O)COC(=O)CCN2C(=O)c3cccc([N+](=O)[O-])c3C2=O)cc1` stands 3.2%; under `CC1OC(OCC2OC(Oc3c(-c4ccc(O)cc4)oc4cc(O)cc(O)c4c3=O)C(O)C(O)C2O)C(O)C(O)C1O` (configuration not stated), 16.6%; under `COC(=O)c1cn(C)c2ccc(S(=O)(=O)N3CCOCC3)cc2c1=O`, 0.8%.
`CCOC(=O)c1c(C)oc2c1c(C(c1cccnc1)N1CCCCC1)c(O)c1ccccc12` (configuration not stated): the inhibition is 26.9%.
`CCCN1CCN(CCCNC(=S)Nc2ccc(OC)cc2)CC1`: the inhibition is 6.6%.
For `COc1ccccc1C(=O)N/N=C/c1cnc2ccccc2n1` the value was -4.4%; for `COc1cc(/C=N/Nc2nc(N3CCCC3)nc(N3CCCC3)n2)ccc1O`, 5.1%; for `COc1cc(C2=NOC(C(=O)N3CCCCCC3)C2)cc(OC)c1OC` (configuration not stated), -5.6%.
Under `O=C(NC(=S)Nc1cc(C(F)(F)F)ccc1N1CCOCC1)c1sc2ccccc2c1Cl` stands 2.7%.
For `CN1c2ccccc2N(C)C1c1c(O)ccc2ccccc12` the value was 55.3% (active); for `COc1ccc(OC)c(NC(=S)N2CCC(C(O)(c3ccccc3)c3ccccc3)CC2)c1`, 17.9%.
On to `C=CCn1c(SCC(=O)c2ccc(NS(=O)(=O)c3ccccc3)cc2)nnc1-c1cccs1`, for which the inhibition is -16%.
Under `O=C(Cc1c[nH]c2ccccc12)NCc1ccco1` stands 7.4%; under `Cc1ccc(/C=C/C(=O)N2CCCN(C(=O)/C=C/c3ccc(C)cc3)CC2)cc1`, 2.5%.
For `Cn1c(-c2ccccc2)c(C(=O)CCl)c2ccccc21` the value was -33.5%; for `COC(=O)c1ccccc1OCCOc1ccccc1C(=O)OC`, 2.8%.
In the case of `CCOc1ccc(C(CC(=O)O)NC(=O)c2cccs2)cc1OC` (configuration not stated), the inhibition was -10.3%.
For `CCOC(=O)C1=C(C)NC(C)=C(C(=O)OCC)C1C(=O)OCC(=O)c1ccc2c(c1)OCCO2` the value was 14.5%; for `CCOCCCNC(=O)c1cn(CC(C)C)c(=O)c2cc(OC)c(OC)cc12`, 22.8%.
Take `C=CCn1c(SCC)nc2sc3c(c2c1=O)CCc1ccccc1-3`: the inhibition was 5.8%.
Under `CCN(CC)c1ccc2c(C)c(Cl)c(=O)oc2c1` stands -1.9%; under `CN(C)N1C(N)=C(C#N)C(c2ccsc2)C2=C1CCCC2=O` (configuration not stated), 61% (active).
Under `COc1ccc(N/C(C)=C/C(=S)Nc2ccccc2)cc1` stands 50.1% (active); under `COc1ccccc1-n1c(N)c(C(=O)NCC2CCCO2)c2nc3ccccc3nc21` (configuration not stated), -18.2%; under `CCOCCNC(=O)c1ccc2c3c(cccc13)CC2`, -8.4%.
For `CC(C)CCN(C(=O)CNC(=O)c1cccs1)C(C(=O)NC1CCCC1)c1ccncc1` (configuration not stated) the value was -1.9%; for `CCOC(=O)c1c(-c2ccc(C)s2)csc1NC(=O)c1ccco1`, 3.5%.
Turning to `CCCN1C(=O)S/C(=C\c2ccc(N3CCOCC3)o2)C1=O`, the inhibition is 52.4% (active).
With `COc1cc(NC(C)CCCN)c2ncccc2c1Oc1ccccc1` (configuration not stated), the inhibition is 56.6% (active).
For `CC(=O)Nc1ccc(S(=O)(=O)Oc2ccc3c(c2)C(C)=CC(C)(C)N3)cc1` the value was 29.5%.
For `Cc1ccc(C(C(=O)NCc2ccco2)N(C(=O)Cc2cccs2)c2cccnc2)cc1` (configuration not stated), the inhibition is -5%.
Under `O=C(COC(=O)/C=C/c1ccccc1[N+](=O)[O-])NCC(F)(F)F` stands -8.8%; under `COCc1ccc(CN2CCc3c([nH]c4ccccc34)C2C(C)(C)C)o1` (configuration not stated), 14.1%; under `CCCCOc1ccc(Br)cc1CSC(=N)N`, -4.3%.
As to `CC(C)c1ccc(/C=N/Nc2cc(N3CCOCC3)nc(N3CCOCC3)n2)cc1`, the inhibition is 68.6% (active).
For `COC(=O)c1ccc(CC(=O)c2ccc(O)cc2O)o1` the value was -59.1%.
Consider `CC(C)CCNC(=O)C(c1ccc(O)cc1)N(C(=O)C1COc2ccccc2O1)c1cccc(O)c1` (configuration not stated), for which the inhibition is 60.7% (active).
Under `CCNc1nc(NCC)n2c(SCC(=O)c3ccc(C(C)C)cc3)nnc2n1` stands -21%; under `CCOC(=O)N1CCC(NC(=O)c2ccc3c(c2)N(C)CCS3)CC1`, 55.2% (active).
For `CC(=O)NCC(=O)N(C)C(C(=O)Nc1ccc2c(c1)OCCO2)c1ccc(C)cc1` (configuration not stated) the value was 5.2%; for `O=C(NC(=S)N1CCN(Cc2ccccc2)CC1)c1cccnc1`, 58.4% (active).
For `C=CCOn1c(=O)c(-c2ccccc2)[n+]([O-])c2ccccc21` the value was 12%; for `CCOC(=O)C(NC(=O)NC1CCCCC1)(c1ccccc1)C(F)(F)F` (configuration not stated), -5.1%; for `O=C(O)Cc1cn(Cc2ccc(F)cc2)c2ccccc12`, -9.7%.
`CCOC(=O)C1=C(O)C(=O)N(c2ccc(S(N)(=O)=O)cc2)C1c1ccc(OC)cc1` (configuration not stated): the inhibition is 4.3%.
Under `COc1ccc(/C=N\NC(=O)C2C(=O)NCC2c2ccccc2)cc1O` (configuration not stated) stands 8.9%; under `CCc1ccc(NC(=S)N2CCCCCCC2)cc1`, -7.1%.
Under `CCOC(=O)C1CCN(C(C)=C2C(=O)c3ccccc3C2=O)CC1` stands -9.2%; under `COc1ccc(-n2c(N)c(C(=O)NCC3CCCO3)c3nc4ccccc4nc32)c(OC)c1` (configuration not stated), 45%.
Under `COc1cc(C(c2sc3nc(C)nn3c2O)N2CCc3ccccc3C2)cc(OC)c1OC` (configuration not stated) stands 5.1%; under `COc1ccc(N=Cc2c(O)ccc3ccccc23)cc1`, 68.5% (active); under `Cc1sc2cc3c(c(C(=O)c4ccccc4)[n+]2c1C)-c1cccc2cccc-3c12`, -1.5%.
In the case of `Oc1ccc(C=NC2CCCCC2)c(O)c1`, the inhibition was 29%.
Under `O=c1c(Cc2ccc(Cl)cc2Cl)c(O)ccn1CCCN1CCOCC1` stands -5.3%.
On to `COc1ccc(CCNC(=O)CCC(=O)Nc2nnc(C(C)C)s2)cc1OC`, for which the inhibition was 3.2%.
Under `Cc1cc2c(C)cc(=O)oc2c2c1NCCC2` stands 12.6%; under `CC(Sc1nncn1C)C(=O)Nc1nnc(-c2ccccc2)s1` (configuration not stated), 6%.
Take `O=C(Nc1cccn(Cc2c(Cl)cccc2Cl)c1=O)C1CC1`: the inhibition was 3.9%.
For `COc1ccc(N2CC(O)=C(c3nc(-c4ccc(F)cc4)cs3)C2=N)cc1Cl` the value was -5.1%.
For `O=C(Cn1cnc2ccccc2c1=O)NCc1cccs1` the value was 36.2%; for `O=C(NCC1CCCO1)c1coc2nc3ccccc3nc12` (configuration not stated), -9.5%.
For `Fc1ccc(NC(=S)N/N=C/c2ccc(F)c(F)c2)c(F)c1` the value was -6.4%; for `O=C(c1cnn(-c2ccccc2)c1)c1ccc2ccccc2c1O`, 23.1%; for `O=C(Oc1ccc2ccc(O)cc2c1)C1CCCCC1`, 55% (active).
On to `COc1ccc(NC(=O)c2ccco2)cc1N`, for which the inhibition was 58.3% (active).
For `O=C1CCCC2=C1C(c1cccc(O)c1)c1c(ccc3ncccc13)N2` (configuration not stated) the value was 35.4%.
For `CCN1CCN(C(=O)c2ccccc2NS(=O)(=O)c2ccc(Cl)cc2)CC1` the value was -3.6%; for `Cc1ccc(C)c(N2CCN(CCCNC(=O)Cn3cccc3C(=O)c3ccccc3)CC2)c1`, -7.6%.
For `Cc1[nH]c2ccccc2c1CCNC(=O)c1ccc2c(c1[N+](=O)[O-])C(=O)c1ccccc1C2=O` the value was 53.9% (active); for `c1ccc(COc2cccc(CNn3cnnc3)c2)cc1`, 0.5%.
For the molecule `CN(C)S(=O)(=O)c1cc(NC(=O)Cn2ccsc2=N)ccc1Cl`, the inhibition is -0.6%.
For the molecule `O=c1[nH]c2ccccc2n2cnnc12`, the inhibition was -5.9%.
Consider `Cc1ccc2cccc(OC(=O)/C=C\c3ccccc3)c2n1`, for which the inhibition is 60.1% (active).
Under `CCOC(=O)C1(Cc2ccccc2C)CCCN(Cc2ccc(NC(C)=O)cc2)C1` (configuration not stated) stands -4.1%; under `CNC(=S)Nc1ccc2nc(C)c(C)nc2c1`, 38%.
For the molecule `Cc1nn(-c2ccccc2)c2c1C1(C(=O)N(C(C)C)c3ccccc31)C(C#N)=C(N)O2` (configuration not stated), the inhibition is 24.1%.
Under `CC(C)/C=C1\CCCCC1N(C)C(=O)NC(C)C` (configuration not stated) stands 2.9%; under `CC1CN(C(NC(=O)c2ccccc2)C(Cl)(Cl)Cl)CC(C)O1` (configuration not stated), -6.4%.
`COc1ccc(CN2CCN(C(=O)CC(C)C)CC2)cc1OC`: the inhibition was -3.1%.
Under `COc1cc(CN2CCC(C(=O)NC3CCCC3)CC2)cc(Br)c1O` stands 14.6%; under `COc1ccc(CC(=O)Nc2cccc(SC)c2)cc1`, 1.7%; under `O=C1CN(C(=O)c2cccs2)c2ccccc2N1`, 3.1%.

These data come from PubChem BioAssay AID1220 (Sanford-Burnham Center for Chemical Genomics, 2008).
